Results published in PubChem BioAssay.
Activity calls are given as the source filed them.

Key:
[1] = binders of probe aFSTL3 on microarray, primary screen, stem cell growth factor project, biochemical, small-molecule microarray, fluorescence 635/667 (AID 1064); settings: higher = more signal;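 also: measures binding of the biotinylated anti-FSTL3 antibody to printed compounds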
[2] = binders from COS7 lysate, DM2A8 probe, primary screen, torsin A project, cell lysate, small-molecule microarray, fluorescence 635/667 (AID 1065); settings: higher = more signal, COS7 lysate expressing mutant human TOR1A
[3] = binders of probe aFGF2 on microarray, primary screen, stem cell growth factor project, biochemical, small-molecule microarray, fluorescence 635/667 (AID 1067); settings: higher = more signal;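 also: measures binding of biotinylated aFGF2 protein to printed compounds on slides; z-score merges feature fluorescence and signal-to-noise across triplicate slides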
[4] = binders of probe aFGF10 on microarray, primary screen, stem cell growth factor project, biochemical, small-molecule microarray, fluorescence 635/667 (AID 1071); settings: higher = more signal;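 also: score merges 667 nm spot intensity and signal to noise from triplicate slides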
[5] = target: Neurogenic locus notch homolog protein 2 (Homo sapiens) (UniProt Q04721); assay: Notch2 binders on small-molecule microarrays, primary screen, biochemical, small-molecule microarray, 635 nm fluorescence, stem cell growth factors (AID 1073); settings: Notch2 binding, higher = more signal
[6] = target: Pro-neuregulin-1, membrane-bound isoform (Homo sapiens) (UniProt Q02297); assay: NRG1 binders on small-molecule microarrays, primary screen, psychiatric disease protein project, biochemical, small-molecule microarray, fluorescence 635/667 (AID 1075); settings: NRG1 binding, 635 nm fluorescence, higher = more signal;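 also: score combines 667 nm spot fluorescence with signal to noise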
[7] = test system: Neuregulin-1 EGF-like domain; assay: binders of neuregulin-1 EGF-like domain, primary screen, biochemical, small-molecule microarray, 635 nm fluorescence (AID 1081); settings: small-molecule microarray binding, higher = more signal;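 also: binding of the protein to compounds printed on small-molecule microarray slides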
[8] = FRG1 promoter luciferase signal modulators, primary screen, FRG1 inhibition for FSHD, cell-based, C2C12 myotubes, firefly/Renilla luciferase, luminescence (AID 1084); settings: higher = more signal, called active from +8 up or from −8 down
[9] = binders of probe aFST on microarray, primary screen, stem cell growth factor project, biochemical, small-molecule microarray, fluorescence 635/667 (AID 1086); settings: higher = more signal;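 also: score merges 667 nm fluorescence with signal-to-noise of each printed compound spot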
[10] = binders of probe aHhip on microarray, primary screen, stem cell growth factor project, biochemical, small-molecule microarray, fluorescence 635/667 (AID 1087); settings: higher = more signal;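 also: score merges spot fluorescence at 667nm with spot signal to noise ratio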
[11] = test system: PRMT1 (protein arginine N-methyltransferase 1); assay: PRMT1 binders on small-molecule microarrays, primary screen, biochemical, small-molecule microarray, 635 nm fluorescence (AID 1088); settings: small-molecule microarray binding, higher = more signal;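 also: binding of Prmt1 protein to compounds spotted on small-molecule microarray slides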
[12] = yeast growth modulation, basal conditions, primary screen, YJM789 clinical isolate, OD600, 24 h (AID 1089);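 also: growth of clinical yeast isolate S. cerevisiae YJM 789 seeded 1000 cells per well; test concentration not given here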; settings: S. cerevisiae YJM789 growth, higher = more signal, called active from +8 up or from −8 down
[13] = fission yeast growth modulation, primary screen, strain 972, OD600, 24 h, no modulator (AID 1090);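 also: basal condition with compound alone and no growth modifier present; test concentration not given here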; settings: S. pombe 972 growth, higher = more signal, called active from +8 up or from −8 down
[14] = S. cerevisiae growth modulation with rapamycin, primary screen, strain BY4716, OD600, 96 h (AID 1091); settings: higher = more signal, called active from +8 up or from −8 down; also: test concentration not given here
[15] = target: Torsin-1A-interacting protein 2 (Homo sapiens) (UniProt Q8NFQ8); assay: LULL1 binders on small-molecule microarray, primary screen, cell lysate, human LULL1 lysate, 635/667 nm fluorescence (AID 1092); settings: hLULL1 lysate binding, 635 nm fluorescence, higher = more signal;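 also: probe is lysate of COS7 cells overexpressing human LULL1; score merges per-feature 667 nm fluorescence with signal-to-noise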
[16] = E. coli growth modulation, two-sided OD650, primary screen, E. coli filamentation project, strain DRC41, 24 h (AID 1093); settings: OD650, 24 h, higher = more signal, called active from +8 up or from −8 down;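 also: MC1000 strain lacking acrAB efflux and sulA so SOS filamentation is blocked; test concentration not given here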
[17] = small-molecule microarray binders of probe aLefty2, primary screen, biochemical, biotinylated probe, 635/667 nm fluorescence (AID 1094); settings: higher = more signal;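 also: score merges spot fluorescence near 667 nm with spot signal-to-noise ratio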
[18] = test system: Noggin (protein binding on small-molecule microarray); assay: Noggin binders on small-molecule microarray, primary screen, biochemical, 635/667 nm fluorescence (AID 1095); settings: 635 nm fluorescence, higher = more signal;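 also: score merges 667 nm feature fluorescence with signal to noise over triplicate slides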
[19] = target: Neurogenic locus notch homolog protein 3 (Homo sapiens) (UniProt Q9UM47); assay: NOTCH3 binders on small-molecule microarray, primary screen, biochemical, 635/667 nm fluorescence (AID 1096); settings: NOTCH3 binding, 635 nm fluorescence, higher = more signal
[20] = small-molecule microarray binders of probe aEGFR, primary screen, biochemical, biotinylated probe, 635/667 nm fluorescence (AID 1097); settings: higher = more signal;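 also: probe is a biotinylated anti-EGFR antibody binding compounds printed on slides; score combines fluorescence near 667 nm and signal to noise of each spot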

Sequence of Torsin-1A-interacting protein 2 (Homo sapiens) (Q8NFQ8 whole entry, looked up): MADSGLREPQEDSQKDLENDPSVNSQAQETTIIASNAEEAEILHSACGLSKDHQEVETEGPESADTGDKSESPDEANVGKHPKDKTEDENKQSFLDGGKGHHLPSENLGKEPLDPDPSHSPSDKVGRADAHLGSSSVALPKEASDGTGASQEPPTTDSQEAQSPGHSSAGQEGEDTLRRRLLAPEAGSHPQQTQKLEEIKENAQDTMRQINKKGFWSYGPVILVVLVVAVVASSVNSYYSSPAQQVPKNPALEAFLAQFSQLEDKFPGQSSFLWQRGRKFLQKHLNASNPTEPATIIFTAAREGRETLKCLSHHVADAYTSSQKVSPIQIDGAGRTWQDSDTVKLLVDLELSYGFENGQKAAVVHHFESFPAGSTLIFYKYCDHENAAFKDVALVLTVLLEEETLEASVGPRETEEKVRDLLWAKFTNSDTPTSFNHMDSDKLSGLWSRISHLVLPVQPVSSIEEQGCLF
Sequence of Neurogenic locus notch homolog protein 2 (Homo sapiens) (Q04721 whole entry, looked up, canonical isoform): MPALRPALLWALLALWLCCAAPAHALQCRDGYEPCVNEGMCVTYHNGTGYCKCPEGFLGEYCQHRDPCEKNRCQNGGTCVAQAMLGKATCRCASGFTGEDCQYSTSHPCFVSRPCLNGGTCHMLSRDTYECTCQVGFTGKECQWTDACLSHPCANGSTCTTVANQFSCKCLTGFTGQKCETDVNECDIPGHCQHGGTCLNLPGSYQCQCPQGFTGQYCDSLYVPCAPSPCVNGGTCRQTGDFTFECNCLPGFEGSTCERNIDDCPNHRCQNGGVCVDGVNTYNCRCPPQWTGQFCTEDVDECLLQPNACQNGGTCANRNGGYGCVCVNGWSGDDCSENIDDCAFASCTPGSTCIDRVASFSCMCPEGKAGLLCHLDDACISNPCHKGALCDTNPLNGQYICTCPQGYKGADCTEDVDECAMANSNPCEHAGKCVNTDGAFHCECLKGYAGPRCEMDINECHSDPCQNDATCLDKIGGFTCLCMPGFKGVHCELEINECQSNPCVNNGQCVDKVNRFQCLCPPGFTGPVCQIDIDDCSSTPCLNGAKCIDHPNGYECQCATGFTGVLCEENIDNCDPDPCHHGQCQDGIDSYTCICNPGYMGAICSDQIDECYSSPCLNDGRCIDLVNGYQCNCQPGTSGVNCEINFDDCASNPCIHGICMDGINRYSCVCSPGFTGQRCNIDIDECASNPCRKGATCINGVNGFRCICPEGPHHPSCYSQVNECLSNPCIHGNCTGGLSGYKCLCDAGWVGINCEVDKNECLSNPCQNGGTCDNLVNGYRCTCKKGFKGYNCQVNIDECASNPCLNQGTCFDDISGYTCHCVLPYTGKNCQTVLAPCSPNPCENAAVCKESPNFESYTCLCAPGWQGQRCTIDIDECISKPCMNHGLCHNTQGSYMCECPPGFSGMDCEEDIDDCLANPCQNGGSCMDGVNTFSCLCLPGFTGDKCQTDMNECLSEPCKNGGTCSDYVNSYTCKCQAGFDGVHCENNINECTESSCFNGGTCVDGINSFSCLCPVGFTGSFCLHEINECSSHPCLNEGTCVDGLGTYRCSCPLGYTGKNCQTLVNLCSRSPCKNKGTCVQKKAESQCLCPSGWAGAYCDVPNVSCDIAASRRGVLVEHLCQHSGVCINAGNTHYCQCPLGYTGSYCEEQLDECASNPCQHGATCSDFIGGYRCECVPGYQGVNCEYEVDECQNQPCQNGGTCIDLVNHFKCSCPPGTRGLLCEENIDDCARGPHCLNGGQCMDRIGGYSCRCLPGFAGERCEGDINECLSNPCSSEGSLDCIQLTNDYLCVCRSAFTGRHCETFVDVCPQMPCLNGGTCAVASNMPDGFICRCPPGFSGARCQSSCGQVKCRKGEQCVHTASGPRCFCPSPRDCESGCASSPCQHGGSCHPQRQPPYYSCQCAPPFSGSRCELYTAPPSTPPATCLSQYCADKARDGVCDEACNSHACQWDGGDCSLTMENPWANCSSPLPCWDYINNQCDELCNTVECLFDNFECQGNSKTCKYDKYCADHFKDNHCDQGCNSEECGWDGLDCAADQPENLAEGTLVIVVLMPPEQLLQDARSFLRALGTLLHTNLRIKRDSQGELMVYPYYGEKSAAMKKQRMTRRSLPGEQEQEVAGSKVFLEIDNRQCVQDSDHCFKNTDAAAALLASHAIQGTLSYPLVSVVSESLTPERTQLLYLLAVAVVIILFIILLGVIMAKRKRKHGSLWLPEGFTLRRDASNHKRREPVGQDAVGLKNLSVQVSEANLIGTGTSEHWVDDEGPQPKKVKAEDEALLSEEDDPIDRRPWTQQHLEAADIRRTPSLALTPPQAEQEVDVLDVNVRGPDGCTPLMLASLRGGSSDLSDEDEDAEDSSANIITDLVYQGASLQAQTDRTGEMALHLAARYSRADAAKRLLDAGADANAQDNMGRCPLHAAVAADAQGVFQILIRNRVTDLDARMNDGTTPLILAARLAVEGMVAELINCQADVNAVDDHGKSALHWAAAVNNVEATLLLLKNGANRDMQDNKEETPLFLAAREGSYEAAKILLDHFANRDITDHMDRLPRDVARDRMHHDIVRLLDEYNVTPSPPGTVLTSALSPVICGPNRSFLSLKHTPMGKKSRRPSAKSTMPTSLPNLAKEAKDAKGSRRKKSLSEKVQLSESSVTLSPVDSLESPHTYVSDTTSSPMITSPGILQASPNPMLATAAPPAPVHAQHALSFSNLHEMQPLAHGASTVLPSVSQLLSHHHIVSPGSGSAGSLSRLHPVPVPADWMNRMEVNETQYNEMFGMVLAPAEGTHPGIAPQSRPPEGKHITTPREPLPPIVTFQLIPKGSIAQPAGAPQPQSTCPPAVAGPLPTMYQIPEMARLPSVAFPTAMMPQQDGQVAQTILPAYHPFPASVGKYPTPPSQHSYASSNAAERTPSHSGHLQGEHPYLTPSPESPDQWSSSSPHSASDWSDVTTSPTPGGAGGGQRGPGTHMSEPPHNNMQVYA
Sequence of Pro-neuregulin-1, membrane-bound isoform (Homo sapiens) (Q02297 whole entry, looked up, the tested form may be a part, canonical isoform): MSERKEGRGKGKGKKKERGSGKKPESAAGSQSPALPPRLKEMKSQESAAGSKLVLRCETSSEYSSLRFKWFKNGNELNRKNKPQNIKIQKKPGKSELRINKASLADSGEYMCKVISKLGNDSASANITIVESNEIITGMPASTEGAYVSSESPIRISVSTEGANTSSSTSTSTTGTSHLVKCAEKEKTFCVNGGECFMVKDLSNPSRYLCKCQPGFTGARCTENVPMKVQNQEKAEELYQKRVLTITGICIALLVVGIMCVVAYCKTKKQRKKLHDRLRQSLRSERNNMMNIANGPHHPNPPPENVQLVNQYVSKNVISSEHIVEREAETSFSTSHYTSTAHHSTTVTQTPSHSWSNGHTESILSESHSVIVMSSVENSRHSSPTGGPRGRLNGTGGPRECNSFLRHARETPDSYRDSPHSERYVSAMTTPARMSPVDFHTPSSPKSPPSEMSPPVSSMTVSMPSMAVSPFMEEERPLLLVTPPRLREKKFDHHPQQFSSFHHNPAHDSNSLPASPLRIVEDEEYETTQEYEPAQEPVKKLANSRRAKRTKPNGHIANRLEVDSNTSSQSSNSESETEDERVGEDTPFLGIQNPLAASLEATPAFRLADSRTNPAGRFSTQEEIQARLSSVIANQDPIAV

Row | Structure (SMILES) | composite z-score [1] | composite z-score [2] | composite z-score [3] | composite z-score [4] | composite z-score [5] | composite z-score [6] | composite z-score [7] | z-score [8] | composite z-score [9] | composite z-score [10] | composite z-score [11] | z-score [12] | z-score [13] | z-score [14] | composite z-score [15] | z-score [16] | composite z-score [17] | composite z-score [18] | composite z-score [19] | composite z-score [20]
1 | COC(=O)[C@H]1O[C@@H](c2c(OC)c(OC)c(C)c(OC)c2OC)[C@H](C)[C@@H](O)[C@H]1C | -0.341 | 0.499 | 0.0066 | 0.915 | 1.06 | 0.368 | 0.741 | -0.204 (inactive) | 0.224 | -0.0965 | 1.03 | 0.234 (inactive) | 0.346 (inactive) | -0.438 (inactive) | 0.964 | 0.196 (inactive) | -0.0131 | 0.585 | 1.1 | 0.0821
2 | CCOC(=O)[C@H](CC(C)C)NC(=O)CCC1CC(OC(=O)NCc2cccc3ccccc23)CC2(CCCC(COC(=O)NCCOc3ccccc3)O2)O1 (stereo not given in full) | -0.646 | 0.374 | -0.016 | 0.273 | 1.2 | 0.647 | 1.01 | 1.67 (inactive) | 0.0697 | 0.224 | 1.54 | -0.524 (inactive) | 0.269 (inactive) | 0.231 (inactive) | 1.13 | 0.0653 (inactive) | -0.177 | 0.317 | 0.859 | -0.171
3 | C=CC[C@@H]1C=C[C@H](ON=C2[C@H]3CCn4c(=O)n(-c5ccccc5)c(=O)n4[C@H]3[C@H](O)[C@@H]3O[C@H]23)[C@@H](CO)O1 | -0.356 | 0.189 | -0.065 | 0.274 | 0.502 | 0.19 | 0.0586 | -0.299 (inactive) | 0.0716 | 0.104 | -0.41 | 0.552 (inactive) | 0.383 (inactive) | 1.04 (inactive) | -0.114 | 0.607 (inactive) | -0.257 | 0.308 | -0.0701 | 0.0434
4 | CCN1C(=O)[C@H]2[C@H]3[C@H](O)[C@H](O)CC(=NOC[C@H]4O[C@H](c5ccccc5)C=C[C@@H]4Oc4ccc(OC)cc4)[C@@H]3CC[C@H]2C1=O | -0.0474 | 0.174 | 0.0338 | 0.999 | 0.887 | 0.488 | 0.953 | 0.52 (inactive) | 0.0352 | 0.351 | 1.28 | -0.125 (inactive) | -0.653 (inactive) | -0.175 (inactive) | 0.996 | 0.964 (inactive) | -0.0271 | 0.738 | 1.11 | -0.0085
5 | CC(C)(C)N1C(=O)[C@H]2[C@H]3[C@H](O)[C@H](O)CC(=NO[C@@H]4O[C@H](CO)[C@@H](O)[C@H](O)[C@H]4O)[C@H]3CC[C@H]2C1=O | -0.477 | 0.128 | -0.17 | 0.569 | 0.45 | 0.947 | 0.389 | 0.599 (inactive) | 0.263 | -0.0994 | 0.693 | 0.768 (inactive) | -1.05 (inactive) | -0.235 (inactive) | 0.959 | -0.864 (inactive) | -0.0603 | 0.593 | 0.155 | 0.0334
